Results on 40 compounds are retold here after PubChem BioAssay (NCATS).

Where “and” joins values, the source holds several entries; their conditions need not be identical. Equal values may be shown once. Inconclusive results are not listed. Calls of active or inactive are those of the source. The call rests on the fitted dose curve; in most records, active means well fitted inhibition curve with a large enough effect in the signal ratio, with a control signal flat (not every such curve was filed as active); inconclusive means small, poorly fitted or top-dose-only effect, or effect the other way, or a change in a side signal; inactive means flat fitted curve, though single readings scatter; the % refers to the signal ratio.
On the % scale 0 is the no-effect control and ±100 the full control effect.

Sequence of Thyroid hormone receptor beta (Homo sapiens) (P10828 whole entry, looked up): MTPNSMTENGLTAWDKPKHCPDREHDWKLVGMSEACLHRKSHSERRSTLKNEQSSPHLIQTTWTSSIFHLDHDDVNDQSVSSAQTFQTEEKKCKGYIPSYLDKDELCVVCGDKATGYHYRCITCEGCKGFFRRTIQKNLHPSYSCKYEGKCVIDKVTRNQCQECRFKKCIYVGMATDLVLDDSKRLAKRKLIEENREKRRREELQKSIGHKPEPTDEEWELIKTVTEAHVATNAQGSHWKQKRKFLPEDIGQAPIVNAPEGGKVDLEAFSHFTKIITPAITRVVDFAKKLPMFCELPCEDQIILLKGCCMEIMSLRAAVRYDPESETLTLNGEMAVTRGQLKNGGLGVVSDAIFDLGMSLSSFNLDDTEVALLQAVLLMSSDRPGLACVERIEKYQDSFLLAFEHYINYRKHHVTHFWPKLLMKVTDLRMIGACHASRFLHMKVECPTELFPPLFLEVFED

This assay addresses Thyroid hormone receptor beta (Homo sapiens) (UniProt P10828). Kind of assay: qHTS assay for small molecule antagonists of thyroid hormone receptor beta signaling (AID 588547).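 Further: cells stimulated with 0.4 nM T3 agonist during compound exposure; series mostly up to about 77 µM.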 As to conditions: TR-UAS-bla HEK293, beta-lactamase ratio, antagonist mode, 18 h. From the text:
NIH Chemical Genomics Center [NCGC] U.S. Environmental Protection Agency [EPA] National Institutes of Environmental Health Sciences [NIEHS] National Toxicology Program [NTP] NCGC Assay Overview Thyroid hormone receptor (TR) belongs to nuclear hormone receptor superfamily. There are two subtypes for TR: TR-alpha and TR-beta. TR-beta plays a major role in regulating plasma cholesterol levels and it mediates the biological activities of thyroid hormone. Screening environmental chemicals on TR-beta signaling will provide important information for the mechanism of compound action.
NCGC Assay Protocol Summary Using a beta-lactamase reporter-gene under control of the TR response element, a cell-based assay [GeneBLAzer TR-UAS-bla-GripTite assay developed by Invitrogen] was used to measure TR-beta signaling in antagonist mode. TR-UAS-bla-GripTite HEK 293 cells were used with assay medium containing 2% charcoal/dextran FBS, 0.1 mM NEAA and 1 mM sodium pyruvate. The assay was performed in clear bottom black Greiner 1536-well plates. Library compounds were measured for their ability to inhibit the reporter gene activity. Compounds were screened in a titration series in 1536-well format. The fluorescence intensity (405 nm excitation, 460/530 nm emission) was measured using an EnVision plate reader. […] Concentration-response titration points for each compound were fitted to the Hill equation yielding concentrations of half-maximal inhibition (IC50) and maximal response (efficacy) values. qHTS protocol for TR-beta beta-lactamase assay in antagonist mode [Step] [Parameter] [Value] [Description] 1. Reagent; 5 uL; 2500 cells/well 2. Incubation; 37 C for 4 hrs 3. Compounds; 23 nL; 0.59 nM to 92 uM 4. Controls (DMSO); 23 nL 5. Agonist (Stimulator); 1uL; T3 at 0.4nM (final) concentrations 6. Incubation; 37 C for 18 hrs 7. Detection reagent; 1 uL of CCF4-dye 8. Incubation; RT for 2 hrs 9. Detection; Fluorescence; Envision plate reader
`Cc1cc(C)cc(O)c1`: the activity change % (negative = inhibition) was 2.53% (inactive).

Consider `Cc1ccc(C)c(N)c1`, for which the activity change % (negative = inhibition) is -4.28% (inactive).

For the compound `Cc1ccc(C)c([N+](=O)[O-])c1`, the activity change % (negative = inhibition) is 0.688% (inactive).

As for `Cc1cccc(C)c1O`, the activity change % (negative = inhibition) was -9.8% (inactive).

Regarding `CCC(C)(C)C(=O)O`, the activity change % (negative = inhibition) is -3.87% (inactive).

As to `C=C(C)C(=O)OCCCCCCCCCC`, the activity change % (negative = inhibition) is 12.3% (inactive).

On to `CC1=C(/C=C/C(C)=C/C=C/C(C)=C\C=O)C(C)(C)CCC1`, for which the activity change % (negative = inhibition) was -14.6% (inactive).

With `C/C=C(/C)C#N`, the activity change % (negative = inhibition) is 15% (inactive).

In the case of `O=C(O)c1ccccc1C(=O)O`, the activity change % (negative = inhibition) was 0.364% (inactive).

On to `Cc1ccc([N+](=O)[O-])c(N)c1`, for which the activity change % (negative = inhibition) was -0.142% (inactive).

Regarding `BrC(Br)C(Br)Br`, the activity change % (negative = inhibition) is 0.66% (inactive).

As for `CO[Si](CCCNCCC[Si](OC)(OC)OC)(OC)OC`, the activity change % (negative = inhibition) was -0.795% (inactive).

For `CCOc1ccc(NC(C)=O)cc1N`, the activity change % (negative = inhibition) is 2.46% (inactive).

Consider `NC(=O)CCCCC(N)=O`, for which the activity change % (negative = inhibition) is 2% (inactive).

Consider `c1ccc2n[nH]nc2c1`, for which the activity change % (negative = inhibition) was -7.43% (inactive).

As to `CC(=O)c1ccccc1[N+](=O)[O-]`, the activity change % (negative = inhibition) is 19.8% (inactive).

For the compound `O=Nc1ccc(NO)cc1`, the activity change % (negative = inhibition) is -12.9% (inactive).

Regarding `C=Cc1ccccc1C=C`, the activity change % (negative = inhibition) is -4.38% (inactive).

Regarding `C1COC1`, the activity change % (negative = inhibition) was 14.8% (inactive).

With `CCC(C)=O`, the activity change % (negative = inhibition) is -18.3% (inactive).

Regarding `O=C(Cl)c1ccccc1[N+](=O)[O-]`, the activity change % (negative = inhibition) was -10.2% (inactive).

Consider `Cc1ccccc1C(N)=O`, for which the activity change % (negative = inhibition) is -3.78% (inactive).

`Nc1nc(CC(=O)O)cs1`: the activity change % (negative = inhibition) is 1.64% (inactive).

Take `CC(C)=C1CCC(C)CC1=O` (stereo not given): the activity change % (negative = inhibition) is -6.39% (inactive).

Take `O=[N+]([O-])c1ccccc1CCO`: the activity change % (negative = inhibition) was 2.13% (inactive).

Turning to `CCOc1ccccc1N`, the activity change % (negative = inhibition) was -11.6% (inactive).

Turning to `Cc1cc(C)cc(N)c1`, the activity change % (negative = inhibition) was -11.7% (inactive).

Regarding `Cc1cccc(C)c1[N+](=O)[O-]`, the activity change % (negative = inhibition) is 3.5% (inactive) and -3.75% (inactive).

Regarding `CCCCCNCCCCC`, the activity change % (negative = inhibition) is -1.69% (inactive) and -17.1% (inactive).

Consider `Cc1ccccc1C=O`, for which the activity change % (negative = inhibition) was 20.8% (inactive).

In the case of `CC(C)=CCC/C(C)=C/C=O`, the activity change % (negative = inhibition) was -16.2% (inactive).

As to `CC/C(C)=N/O`, the activity change % (negative = inhibition) is 13.4% (inactive).

Regarding `O=[N+]([O-])c1ccc(NCCO)c(OCCO)c1`, the activity change % (negative = inhibition) was -13.2% (inactive).

`CC(=O)OC(C)=O`: the activity change % (negative = inhibition) is 16.3% (inactive).

For `Cc1ccco1`, the activity change % (negative = inhibition) was 12.3% (inactive).

For the compound `CCOCCO`, the activity change % (negative = inhibition) is -11.8% (inactive).

Consider `CC1CCCO1` (stereo not given), for which the activity change % (negative = inhibition) is 1.5% (inactive).

As to `c1ccc(Oc2ccccc2)cc1`, the activity change % (negative = inhibition) is 13.9% (inactive) and 3.24% (inactive).

On to `CC1CCC2CC1C2(C)C` (stereo not given), for which the activity change % (negative = inhibition) was 12.3% (inactive).

For `Fc1ccccc1`, the activity change % (negative = inhibition) is -5.64% (inactive).
